# Experimental data reported in PubChem BioAssay (NCI).
# Values joined by “and” are separate entries in the source; they are usually repeats but may differ in a detail not shown here. Identical values can stand only once. About 79,000 compounds went through this panel and 15% of them were active in at least one assay; those are over-represented in the sample as a whole. Values without a mark were called inactive. Active and inactive are the calls of the source. Rule as the data show it: active = growth inhibition above about 70%; inactive = the rest.
# Key:
# [1] = NCI Yeast Anticancer Drug Screen. Data for the rad50 strain (AID 155);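 also: 0% = growth of vehicle-only cultures of the same strain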; details: S. cerevisiae rad50 strain growth inhibition, active compounds read high; at 50.0 µM unless noted
# Method in brief: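 Genetically altered yeast (DNA repair pathway); compound treatment; growth inhibition vs vehicle ctrl.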
# [2] = NCI Yeast Anticancer Drug Screen. Data for the mec2-1 strain (AID 157); details: S. cerevisiae mec2-1 strain, active compounds read high; at 50.0 µM unless noted
# Method in brief: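 Growth inhibition is read against vehicle-treated controls after compound exposure of the mec2-1 yeast strain, which is defective in DNA damage repair or cell cycle control.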
# [3] = NCI Yeast Anticancer Drug Screen. Data for the sgs1 mgt1 strain (AID 161);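 also: 0% = growth of cultures given vehicle only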; details: S. cerevisiae sgs1 mgt1 strain, active compounds read high; at 50.0 µM unless noted
# Method in brief: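 Percent growth inhibition was derived by comparing compound-exposed mutant yeast with vehicle-exposed cultures. The strain carries alterations in DNA damage repair.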
# [4] = NCI Yeast Anticancer Drug Screen. Data for the cln2 rad14 strain (AID 165);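 also: 0% = growth equal to vehicle treated cultures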; details: S. cerevisiae cln2 rad14 strain, active compounds read high; at 50.0 µM unless noted
# Method in brief: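 Growth inhibition, relative to vehicle-treated controls, is the read-out. The test organism is a yeast strain with defined genetic alterations, cln2 rad14.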
# [5] = NCI Yeast Anticancer Drug Screen. Data for the bub3 strain (AID 167); details: S. cerevisiae bub3 mutant strain, active compounds read high; at 50.0 µM unless noted
# Method in brief: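 Yeast carrying a defined mutation is treated with each compound, and growth is compared with that of vehicle-exposed cells to give inhibition.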
# [6] = NCI Yeast Anticancer Drug Screen. Data for the mlh1 rad18 strain (AID 175); details: S. cerevisiae mlh1 rad18 strain growth inhibition, active compounds read high; at 50.0 µM unless noted
# Method in brief: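 Cells of a genetically altered yeast strain, deficient in DNA damage repair, were treated with compound. Their growth was then compared with that of vehicle-treated cultures to give inhibition.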
Structure (SMILES),growth inhibition [1],growth inhibition [2],growth inhibition [3],growth inhibition [4],growth inhibition [5],growth inhibition [6]
O=C1CSC2=NCCN12,14.8% and 22.8%,-3.6% and -15.3%,-5.25% and 6.8%,1.5% and 3.2%,1.55% and -11.9%,21.3% and 18.8%
O=C(N(O)c1ccccc1Cl)C(O)(c1ccccc1)c1ccccc1,28.2%,16.6%,59.1%,37%,31.4%,75.5% (active)
CCC(=N\NC(=S)NCCN(C)C)/C(C)=N/NC(=S)NCCN(C)C,57%,13.2%,52.2%,4.95%,16.5%,54.9%
CC1CC(C)NC(=S)N1 (stereo not drawn),-16.6%,-3.9%,-9.85%,16.7%,3.25%,-5.95%
CCOP(=O)(OCC)/C(=C\n1c(=S)[nH]c2cc(C)ccc21)C(=O)OC,-34.1%,-27.7%,13.3%,-4.4%,-2.5%,31.3%
CCN(CC)Cc1c(/C=C\c2cc(OC)c(OC)c(OC)c2)ccc(OC)c1O,-7.05%,4.4%,14.1%,9.55%,15.3%,-64%
CC[N+]1(CC)CC[N+]2(CC1)CC[N+]1(CC[N+](CC)(CC)CC1)CC2,-16.9%,-3.4%,12.1%,-26.6%,1.7%,2.7%
Cc1cccc(NC(=O)C(=O)C(C(=O)c2ccc3ccccc3c2)C2OC(=O)c3ccccc32)c1C (stereo not drawn),-3.95%,4.75%,13.5%,-59.5%,5.75%,-6.75%
CCN(CC)CCCCCCNc1cc(O)cc2cccnc12,18.5%,30.8%,44%,8.45%,11.4%,14.4%
CN(C(=O)c1ccc([N+](=O)[O-])cc1)C(c1ccco1)P(=O)(c1ccccc1)c1ccccc1 (stereo not drawn),71.1% (active),36.4%,56.5%,0.4%,46.2%,26.4%
Cc1ccc(Cl)cc1NC(=O)c1ccccc1,3.45%,-1.25%,-8.5%,-28.9%,-18.1%,14.8%
CCOc1cc(OCC)c2c(c1)C(=O)OC2=O,4.15%,-3.8%,10%,4.05%,-34.4%,-10.2%
CCCCCCOS(=O)(=O)c1ccc(C)cc1,23.1%,-9.95%,-2.1%,16.6%,6.7%,22.4%
O=C(CS(=O)(=O)c1ccccc1)c1ccccc1,-14.4% and 14.6%,-18.9% and 13.1%,-6.05% and 12.6%,8.75% and 1.5%,0.55% and 29.9%,-29.9% and 28.3%
COC(=O)NCC1OCC2OC(C)(C)OC12 (stereo not drawn),14.8%,3.25%,-10.9%,-62.5%,14.8%,9.35%
O=C(CO[N+](=O)[O-])OC/C=C/c1ccccc1,-4.25%,5.35%,-2%,-0.65%,2.55%,8.6%
O=C(CI)NCc1cn(C2CC(O)C(CO)O2)c(=O)[nH]c1=O (stereo not drawn),4.9%,3.85%,5.85%,19.8%,1.15%,3.3%

Structure (SMILES),growth inhibition [1],growth inhibition [2],growth inhibition [3],growth inhibition [4],growth inhibition [5],growth inhibition [6]
O=[N+]([O-])c1ccc(/C(=C\c2ccc(-c3ccccc3)o2)S(=O)(=O)c2ccccc2)o1,26.2%,-17.5%,-5.1%,23.6%,-1.2%,2.25%
O=[N+]([O-])c1ccc(N/N=C2/CC3CCC2C3)c([N+](=O)[O-])c1 (stereo not drawn),-4.3%,-21.4%,0.8%,-7.05%,5.6%,0.55%
CCCN(CCC)CC(O)CNc1cc(OC)cc2cccnc12 (stereo not drawn),9.75%,-16.2%,6.7%,-35.7%,19.9%,5.7%
Cc1cc(O)c(C)c(C)c1O,-4.1%,-12.6%,-6.95%,-12.4%,4%,8.85%
CCC(CC)C(=O)OC1CCCCC1,9.9%,5.25%,13.8%,-7.8%,4.8%,5.35%
O=C1OC(c2ccccc2)=C2CCC3CCCCN1C23 (stereo not drawn),-2.15%,-29.7%,12.8%,23.4%,34.6%,9.25%
CC12CC[C@H](O)C(C)(C)[C@H]1CC[C@](C)(O)C2COc1ccc2ccc(=O)oc2c1 (stereo partly drawn),86.3% (active),75.2% (active),85.6% (active),37.1%,76.3% (active),77.1% (active)
CC(C)CCCC(C)[C@H]1CCC2C3CC=C4C[C@@H](OC(=O)CC(CC(=O)[O-])C(=O)[O-])CC[C@]4(C)C3CC[C@@]21C.N.N.[Pt+4] (stereo partly drawn),26.2%,13.1%,11.7%,4.2%,12.6%,0.35%
CC(C)(C)OC(=O)NCCCCC(N)C(N)=O (stereo not drawn),-19.6%,-32.2%,-31.9%,15.8%,5.15%,-1.95%
C=C1C(=O)OC2CC(C)C(/C=C/C(C)=O)=CCC12 (stereo not drawn),-7.45%,-7.6%,-19.9%,-12.5%,-43%,-99.8%
O=[N+]([O-])c1cccc(Nc2nc(Cl)nc(Cl)n2)c1,-0.65%,21%,5.25%,-8.25%,-18.8%,-14.5%
CC(=O)[CH-]C(=O)c1ccccc1.CC(=O)[CH-]C(=O)c1ccccc1.CC[C@H](/C=C/C(C)[C@H]1CCC2[C@@H]3CC=C4C[C@@H]([O-])CC[C@]4(C)C3CC[C@@]21C)C(C)C.CC[C@H](/C=C/C(C)[C@H]1CCC2[C@@H]3CC=C4C[C@@H]([O-])CC[C@]4(C)C3CC[C@@]21C)C(C)C.Cl.[Ti+4] (stereo partly drawn),8%,2.65%,19.3%,-12.1%,24.6%,9.55%
CCOC(=O)C(CC/C=C\c1ccccc1)N1CCC[C@H]1C(=O)OC (stereo partly drawn),-7.9%,-5%,-11.9%,9.55%,2.75%,-13.3%
Cc1ccccc1OC(=O)Oc1ccccc1C,8.7%,-2.6%,4.8%,1%,21.1%,21.9%
c1ccc(-n2ncnn2)cc1,-6.5%,-11.3%,-8.55%,-41.1%,24.4%,-1.75%
CC(=O)O[C@H]1[C@@H](OC(C)=O)C(C)(C)/C=C/[C@H](C)C(=O)[C@@]2(OC(C)=O)C[C@@](C)(OC(C)=O)[C@H](OC(C)=O)[C@@H]2[C@H]2OC(=O)CC[C@@]2(OC(=O)c2ccccc2)[C@@H]1OCC(C)C,3.85%,-2.15%,-15.8%,36%,-22.3%,-0.15%
